Test results reported in publication PMC7862700, “An all-to-all approach to the identification of sequence-specific readers for epigenetic DNA modifications on cytosine”.

How the values were obtained:
Assay in all cases: DAPPL (digital affinity profiling via proximity ligation, sequencing); 10 mM Tris-HCl pH 7.5, 50 mM NaCl, 1 mM DTT, 4% glycerol, room temperature, 30 min; GST-TFs on glutathione beads, 16-mer random dsDNA library, 0.1% formaldehyde crosslink after washing; high values mean tight binding
FLI1 = target: T1, FLI1 (Homo sapiens, UniProt Q01543 1-452); conditions: protein: recombinant; tags: N-terminal GST; dsDNA, one strand shown
T1 sequence: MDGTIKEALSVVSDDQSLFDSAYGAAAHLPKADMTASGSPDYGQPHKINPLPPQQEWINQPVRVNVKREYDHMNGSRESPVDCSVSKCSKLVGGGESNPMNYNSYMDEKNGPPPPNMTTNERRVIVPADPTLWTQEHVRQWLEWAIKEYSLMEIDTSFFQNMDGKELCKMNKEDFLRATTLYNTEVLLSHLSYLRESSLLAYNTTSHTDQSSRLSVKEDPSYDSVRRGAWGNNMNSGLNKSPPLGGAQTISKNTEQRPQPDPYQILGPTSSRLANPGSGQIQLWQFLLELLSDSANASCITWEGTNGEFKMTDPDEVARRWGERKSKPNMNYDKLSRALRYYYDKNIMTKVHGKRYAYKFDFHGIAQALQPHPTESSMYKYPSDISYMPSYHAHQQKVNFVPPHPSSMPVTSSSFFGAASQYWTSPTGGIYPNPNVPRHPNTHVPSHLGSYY
Method in brief: (§1)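 Yeast served to express human transcription factors as GST fusions, which were then captured on glutathione beads and labelled with DNA barcodes. Pooled with a tag-only sample, they were incubated with 200 nmole of a 16-mer random double-stranded DNA library for 30 min at room temperature in Tris/NaCl/DTT/glycerol buffer, washed, crosslinked with 0.1% formaldehyde, ligated by proximity, amplified by PCR and sequenced. Dividing each hexamer's read frequency for a factor by its frequency for the tag-only sample gives the binding signal.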

ELK1 = target: T2, ELK1 (Homo sapiens, UniProt P19419 1-428); conditions: protein: recombinant; tags: N-terminal GST; dsDNA, one strand shown
T2 sequence: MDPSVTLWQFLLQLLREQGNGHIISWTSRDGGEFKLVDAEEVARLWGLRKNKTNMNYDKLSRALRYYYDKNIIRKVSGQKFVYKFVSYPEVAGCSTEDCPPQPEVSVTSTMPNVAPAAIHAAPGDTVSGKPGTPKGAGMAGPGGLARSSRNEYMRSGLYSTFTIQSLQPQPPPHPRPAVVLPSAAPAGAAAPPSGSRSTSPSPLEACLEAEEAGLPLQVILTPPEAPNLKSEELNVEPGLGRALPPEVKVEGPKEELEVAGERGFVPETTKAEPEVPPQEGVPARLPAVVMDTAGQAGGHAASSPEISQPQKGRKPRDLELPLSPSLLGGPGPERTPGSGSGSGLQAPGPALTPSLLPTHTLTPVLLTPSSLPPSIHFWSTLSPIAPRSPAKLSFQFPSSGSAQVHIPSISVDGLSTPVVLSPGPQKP
Method in brief: as §1

GABPA = target: T3, GABPA (Homo sapiens, UniProt Q06546 1-454); conditions: protein: recombinant; tags: N-terminal GST; dsDNA, one strand shown
T3 sequence: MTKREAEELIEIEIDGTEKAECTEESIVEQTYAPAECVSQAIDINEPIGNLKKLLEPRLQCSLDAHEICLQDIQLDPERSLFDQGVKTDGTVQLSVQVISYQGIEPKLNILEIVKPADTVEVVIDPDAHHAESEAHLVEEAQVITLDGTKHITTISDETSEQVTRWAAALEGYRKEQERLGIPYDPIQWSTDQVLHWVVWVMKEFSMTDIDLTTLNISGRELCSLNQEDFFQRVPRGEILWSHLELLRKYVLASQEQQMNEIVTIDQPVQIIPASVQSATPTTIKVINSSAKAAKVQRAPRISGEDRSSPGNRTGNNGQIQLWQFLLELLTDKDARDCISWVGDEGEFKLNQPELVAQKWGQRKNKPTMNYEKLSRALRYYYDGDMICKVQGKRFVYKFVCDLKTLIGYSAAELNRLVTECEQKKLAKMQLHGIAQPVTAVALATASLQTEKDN
Method in brief: as §1

ERG = target: T4, ERG (Homo sapiens, UniProt P11308 1-479); conditions: protein: recombinant; tags: N-terminal GST; dsDNA, one strand shown
T4 sequence: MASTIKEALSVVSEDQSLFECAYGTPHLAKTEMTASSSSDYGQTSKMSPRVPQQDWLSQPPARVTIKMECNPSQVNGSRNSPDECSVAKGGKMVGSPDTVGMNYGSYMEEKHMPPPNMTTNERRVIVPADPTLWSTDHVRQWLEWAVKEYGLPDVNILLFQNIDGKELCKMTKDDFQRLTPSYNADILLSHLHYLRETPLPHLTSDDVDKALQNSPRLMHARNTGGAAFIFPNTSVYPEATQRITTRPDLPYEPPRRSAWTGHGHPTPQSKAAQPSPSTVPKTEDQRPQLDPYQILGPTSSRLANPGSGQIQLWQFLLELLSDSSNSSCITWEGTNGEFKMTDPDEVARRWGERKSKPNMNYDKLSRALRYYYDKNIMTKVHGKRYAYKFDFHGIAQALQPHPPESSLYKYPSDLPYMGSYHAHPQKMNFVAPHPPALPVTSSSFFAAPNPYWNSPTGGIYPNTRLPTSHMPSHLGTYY
Method in brief: as §1

ELF1 = ELF1 (Homo sapiens, UniProt P32519 1-619); conditions: protein: recombinant; tags: N-terminal GST; dsDNA, one strand shown
Method in brief: as §1

EHF = target: T5, EHF (Homo sapiens, UniProt Q9NZC4 1-300); conditions: protein: recombinant; tags: N-terminal GST; dsDNA, one strand shown
T5 sequence: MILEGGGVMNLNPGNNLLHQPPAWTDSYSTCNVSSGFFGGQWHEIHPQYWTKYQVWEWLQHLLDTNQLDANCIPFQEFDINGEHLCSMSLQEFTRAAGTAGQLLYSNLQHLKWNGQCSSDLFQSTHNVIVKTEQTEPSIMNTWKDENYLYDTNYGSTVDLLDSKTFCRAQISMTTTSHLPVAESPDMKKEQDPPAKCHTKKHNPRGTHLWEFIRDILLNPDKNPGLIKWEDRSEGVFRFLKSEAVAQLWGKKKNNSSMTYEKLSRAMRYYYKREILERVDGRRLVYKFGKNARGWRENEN
Method in brief: as §1

SPI1 = SPI1 (Homo sapiens, UniProt P17947 1-270); conditions: protein: recombinant; tags: N-terminal GST; dsDNA, one strand shown
Method in brief: as §1

SPIB = SPIB (Homo sapiens, UniProt Q01892 1-262); conditions: protein: recombinant; tags: N-terminal GST; dsDNA, one strand shown
Method in brief: as §1

ELK3 = target: T6, ELK3 (Homo sapiens, UniProt P41970 1-407); conditions: protein: recombinant; tags: N-terminal GST; dsDNA, one strand shown
T6 sequence: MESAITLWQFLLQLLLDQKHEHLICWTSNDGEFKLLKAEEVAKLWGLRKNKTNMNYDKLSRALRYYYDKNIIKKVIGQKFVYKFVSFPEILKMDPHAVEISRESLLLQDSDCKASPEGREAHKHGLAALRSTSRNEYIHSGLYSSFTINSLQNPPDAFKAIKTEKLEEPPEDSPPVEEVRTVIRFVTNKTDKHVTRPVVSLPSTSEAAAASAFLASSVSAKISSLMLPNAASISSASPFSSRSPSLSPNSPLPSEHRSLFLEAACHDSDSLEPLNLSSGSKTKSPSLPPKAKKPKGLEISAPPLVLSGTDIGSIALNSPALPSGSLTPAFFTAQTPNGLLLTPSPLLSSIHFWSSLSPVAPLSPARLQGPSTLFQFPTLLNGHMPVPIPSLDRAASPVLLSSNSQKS
Method in brief: as §1

FEV = target: T7, FEV (Homo sapiens, UniProt Q99581 1-238); conditions: protein: recombinant; tags: N-terminal GST; dsDNA, one strand shown
T7 sequence: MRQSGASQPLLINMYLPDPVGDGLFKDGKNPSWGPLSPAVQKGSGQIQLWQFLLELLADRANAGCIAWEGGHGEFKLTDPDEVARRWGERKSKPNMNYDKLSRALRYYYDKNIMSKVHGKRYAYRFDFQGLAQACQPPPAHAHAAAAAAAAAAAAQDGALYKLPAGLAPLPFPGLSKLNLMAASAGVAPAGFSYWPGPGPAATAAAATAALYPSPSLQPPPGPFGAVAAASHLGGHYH
Method in brief: as §1

ETV5 = ETV5 (Homo sapiens, UniProt P41161 1-510); conditions: protein: recombinant; tags: N-terminal GST; dsDNA, one strand shown
Method in brief: as §1

HSF1 = HSF1 (Homo sapiens, UniProt Q00613 1-529); conditions: protein: recombinant; tags: N-terminal GST; chain copies: 3; dsDNA, one strand shown
Method in brief: as §1

SPIC = target: T8, SPIC (Homo sapiens, UniProt Q8N5J4 1-248); conditions: protein: recombinant; tags: N-terminal GST; dsDNA, one strand shown
T8 sequence: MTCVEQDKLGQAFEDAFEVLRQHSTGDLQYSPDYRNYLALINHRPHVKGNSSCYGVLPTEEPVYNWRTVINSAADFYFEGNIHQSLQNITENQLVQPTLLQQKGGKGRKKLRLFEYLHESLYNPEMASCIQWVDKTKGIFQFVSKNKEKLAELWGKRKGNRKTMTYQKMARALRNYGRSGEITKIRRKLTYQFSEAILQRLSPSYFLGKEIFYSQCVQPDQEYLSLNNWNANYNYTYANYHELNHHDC
Method in brief: as §1

ELF4 = ELF4 (Homo sapiens, UniProt Q99607 1-663); conditions: protein: recombinant; tags: N-terminal GST; dsDNA, one strand shown
Method in brief: as §1

ELK4 = target: T9, ELK4 (Homo sapiens, UniProt P28324-2 1-405); conditions: protein: recombinant; tags: N-terminal GST; dsDNA, one strand shown
T9 sequence: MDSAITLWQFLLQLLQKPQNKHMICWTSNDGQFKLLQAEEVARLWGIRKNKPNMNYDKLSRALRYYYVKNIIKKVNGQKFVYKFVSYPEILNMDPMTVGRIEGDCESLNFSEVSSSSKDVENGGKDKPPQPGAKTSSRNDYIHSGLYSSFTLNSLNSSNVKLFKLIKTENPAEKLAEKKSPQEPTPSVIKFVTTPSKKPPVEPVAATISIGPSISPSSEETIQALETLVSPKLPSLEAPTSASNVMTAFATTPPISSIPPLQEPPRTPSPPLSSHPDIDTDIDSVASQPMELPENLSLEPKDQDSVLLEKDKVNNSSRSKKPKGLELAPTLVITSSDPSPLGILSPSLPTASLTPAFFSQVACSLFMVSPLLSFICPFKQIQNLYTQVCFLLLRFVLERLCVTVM
Method in brief: as §1

ETV2 = target: T10, ETV2 (Homo sapiens, UniProt O00321 1-342); conditions: protein: recombinant; tags: N-terminal GST; dsDNA, one strand shown
T10 sequence: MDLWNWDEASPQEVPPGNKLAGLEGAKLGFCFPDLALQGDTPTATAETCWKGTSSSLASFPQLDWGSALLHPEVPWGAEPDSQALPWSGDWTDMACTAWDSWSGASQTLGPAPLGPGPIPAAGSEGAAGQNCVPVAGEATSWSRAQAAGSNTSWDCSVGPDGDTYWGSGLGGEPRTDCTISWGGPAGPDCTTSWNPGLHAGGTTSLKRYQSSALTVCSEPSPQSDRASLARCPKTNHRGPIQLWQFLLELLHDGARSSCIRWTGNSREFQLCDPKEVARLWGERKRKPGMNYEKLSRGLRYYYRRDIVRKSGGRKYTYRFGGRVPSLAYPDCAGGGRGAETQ
Method in brief: as §1

ELF3 = target: T11, ELF3 (Homo sapiens, UniProt P78545 1-371); conditions: protein: recombinant; tags: N-terminal GST; dsDNA, one strand shown
T11 sequence: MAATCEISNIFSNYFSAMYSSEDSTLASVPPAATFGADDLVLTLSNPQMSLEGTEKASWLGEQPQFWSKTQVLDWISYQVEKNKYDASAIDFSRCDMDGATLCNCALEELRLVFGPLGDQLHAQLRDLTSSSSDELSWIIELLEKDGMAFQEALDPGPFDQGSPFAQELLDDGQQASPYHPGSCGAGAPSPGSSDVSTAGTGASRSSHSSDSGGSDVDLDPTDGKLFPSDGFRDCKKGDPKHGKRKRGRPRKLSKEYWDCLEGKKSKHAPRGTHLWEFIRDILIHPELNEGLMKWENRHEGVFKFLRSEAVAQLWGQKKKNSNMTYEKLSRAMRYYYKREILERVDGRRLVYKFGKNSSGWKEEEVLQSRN
Method in brief: as §1

CRX = CRX (Homo sapiens, UniProt O43186 1-299); conditions: protein: recombinant; tags: N-terminal GST; dsDNA, one strand shown
Method in brief: as §1

ETV1 = ETV1 (Homo sapiens, UniProt P50549 1-477); conditions: protein: recombinant; tags: N-terminal GST; dsDNA, one strand shown
Method in brief: as §1

Sequence of ELF4 (Q99607 whole entry): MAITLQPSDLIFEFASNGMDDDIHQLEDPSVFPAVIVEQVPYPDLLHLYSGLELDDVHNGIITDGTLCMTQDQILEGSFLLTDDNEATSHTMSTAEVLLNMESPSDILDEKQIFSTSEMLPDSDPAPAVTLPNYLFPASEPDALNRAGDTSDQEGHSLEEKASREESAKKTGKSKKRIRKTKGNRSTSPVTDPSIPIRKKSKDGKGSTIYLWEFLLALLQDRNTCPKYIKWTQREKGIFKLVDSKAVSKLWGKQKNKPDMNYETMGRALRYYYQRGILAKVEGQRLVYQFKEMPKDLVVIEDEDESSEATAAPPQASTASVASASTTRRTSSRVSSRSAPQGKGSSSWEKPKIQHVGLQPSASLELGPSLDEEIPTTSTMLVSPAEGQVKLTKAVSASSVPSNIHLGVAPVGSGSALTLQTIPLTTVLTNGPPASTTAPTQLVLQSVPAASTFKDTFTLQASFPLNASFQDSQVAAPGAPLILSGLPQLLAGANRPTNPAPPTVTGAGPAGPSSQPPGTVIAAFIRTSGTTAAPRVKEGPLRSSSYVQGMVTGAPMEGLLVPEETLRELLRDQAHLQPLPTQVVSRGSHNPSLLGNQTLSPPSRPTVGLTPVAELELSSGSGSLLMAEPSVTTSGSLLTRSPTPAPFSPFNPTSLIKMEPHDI
Sequence of SPIB (Q01892 whole entry): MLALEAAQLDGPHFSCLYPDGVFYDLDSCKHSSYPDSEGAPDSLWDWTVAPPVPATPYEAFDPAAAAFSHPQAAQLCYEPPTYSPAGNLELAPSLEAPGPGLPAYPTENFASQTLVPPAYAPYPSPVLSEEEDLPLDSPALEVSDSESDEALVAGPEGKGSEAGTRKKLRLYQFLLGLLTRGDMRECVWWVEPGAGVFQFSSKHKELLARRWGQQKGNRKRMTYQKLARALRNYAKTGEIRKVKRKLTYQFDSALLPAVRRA
Sequence of CRX (O43186 whole entry): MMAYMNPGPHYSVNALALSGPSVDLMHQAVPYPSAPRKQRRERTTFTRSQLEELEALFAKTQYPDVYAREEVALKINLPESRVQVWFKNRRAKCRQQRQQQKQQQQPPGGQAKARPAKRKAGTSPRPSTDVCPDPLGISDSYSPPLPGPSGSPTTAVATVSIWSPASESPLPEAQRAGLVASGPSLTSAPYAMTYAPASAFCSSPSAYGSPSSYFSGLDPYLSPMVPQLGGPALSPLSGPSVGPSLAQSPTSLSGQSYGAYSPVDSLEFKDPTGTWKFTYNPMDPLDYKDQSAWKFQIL
Sequence of ETV5 (P41161 whole entry): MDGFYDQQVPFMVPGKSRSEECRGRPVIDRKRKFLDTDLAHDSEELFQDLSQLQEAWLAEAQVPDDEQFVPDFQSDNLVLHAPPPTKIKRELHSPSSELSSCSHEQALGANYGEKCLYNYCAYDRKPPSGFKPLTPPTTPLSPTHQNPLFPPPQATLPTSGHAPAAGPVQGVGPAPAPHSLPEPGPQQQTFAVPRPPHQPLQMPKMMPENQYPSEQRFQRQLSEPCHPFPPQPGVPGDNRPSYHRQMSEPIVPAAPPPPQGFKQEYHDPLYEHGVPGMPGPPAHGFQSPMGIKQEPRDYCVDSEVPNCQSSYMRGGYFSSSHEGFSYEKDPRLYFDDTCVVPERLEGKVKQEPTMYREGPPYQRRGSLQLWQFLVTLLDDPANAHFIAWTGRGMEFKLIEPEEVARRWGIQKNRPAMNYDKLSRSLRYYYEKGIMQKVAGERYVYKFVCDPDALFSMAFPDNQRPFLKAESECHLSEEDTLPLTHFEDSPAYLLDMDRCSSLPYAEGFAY
Sequence of HSF1 (Q00613 whole entry): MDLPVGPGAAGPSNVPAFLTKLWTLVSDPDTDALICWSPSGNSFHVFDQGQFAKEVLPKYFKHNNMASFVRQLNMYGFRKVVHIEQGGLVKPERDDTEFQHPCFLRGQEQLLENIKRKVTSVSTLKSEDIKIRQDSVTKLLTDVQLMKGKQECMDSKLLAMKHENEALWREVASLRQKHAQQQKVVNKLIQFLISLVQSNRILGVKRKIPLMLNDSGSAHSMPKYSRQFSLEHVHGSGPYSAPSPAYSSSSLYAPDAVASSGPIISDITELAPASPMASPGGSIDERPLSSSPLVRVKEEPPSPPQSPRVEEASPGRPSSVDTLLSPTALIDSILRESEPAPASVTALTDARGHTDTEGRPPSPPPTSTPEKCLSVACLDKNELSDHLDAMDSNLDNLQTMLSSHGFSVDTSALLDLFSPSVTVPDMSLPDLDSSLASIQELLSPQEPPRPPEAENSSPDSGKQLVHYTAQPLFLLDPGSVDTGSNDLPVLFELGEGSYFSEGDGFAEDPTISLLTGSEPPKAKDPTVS
Sequence of ELF1 (P32519 whole entry): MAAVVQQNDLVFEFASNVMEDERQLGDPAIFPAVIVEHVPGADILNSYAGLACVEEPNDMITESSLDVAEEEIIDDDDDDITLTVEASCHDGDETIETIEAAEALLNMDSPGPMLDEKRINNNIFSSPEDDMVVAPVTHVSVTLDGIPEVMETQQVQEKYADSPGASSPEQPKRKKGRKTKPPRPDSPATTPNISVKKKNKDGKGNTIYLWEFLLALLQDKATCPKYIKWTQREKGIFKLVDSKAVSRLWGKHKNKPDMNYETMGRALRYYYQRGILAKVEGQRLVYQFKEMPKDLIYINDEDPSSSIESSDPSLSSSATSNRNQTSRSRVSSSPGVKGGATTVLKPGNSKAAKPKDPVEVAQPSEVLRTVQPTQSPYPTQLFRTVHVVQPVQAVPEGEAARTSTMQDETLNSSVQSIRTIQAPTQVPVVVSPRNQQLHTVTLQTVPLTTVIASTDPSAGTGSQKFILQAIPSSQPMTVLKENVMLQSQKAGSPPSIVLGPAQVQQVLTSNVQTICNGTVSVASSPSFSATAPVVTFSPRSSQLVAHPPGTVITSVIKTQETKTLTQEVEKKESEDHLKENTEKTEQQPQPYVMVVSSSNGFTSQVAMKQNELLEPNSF
Sequence of ETV1 (P50549 whole entry): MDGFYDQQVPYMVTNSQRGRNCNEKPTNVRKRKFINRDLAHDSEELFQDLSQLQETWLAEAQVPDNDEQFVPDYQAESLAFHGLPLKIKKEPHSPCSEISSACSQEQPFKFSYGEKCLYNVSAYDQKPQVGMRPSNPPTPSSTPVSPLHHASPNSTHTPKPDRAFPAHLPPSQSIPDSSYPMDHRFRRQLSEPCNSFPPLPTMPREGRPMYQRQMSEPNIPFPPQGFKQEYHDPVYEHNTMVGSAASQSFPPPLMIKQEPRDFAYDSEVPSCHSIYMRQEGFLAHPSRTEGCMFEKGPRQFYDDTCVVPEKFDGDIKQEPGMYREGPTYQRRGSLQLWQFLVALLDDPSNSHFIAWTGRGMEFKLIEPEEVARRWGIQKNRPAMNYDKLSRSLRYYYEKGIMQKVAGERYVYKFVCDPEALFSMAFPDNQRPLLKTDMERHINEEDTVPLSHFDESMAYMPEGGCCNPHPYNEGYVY

## CCTTTC
FLI1
  binding signal: 1.76 fold enrichment (6-mer frequency, TF over GST control)
ELK1
  binding signal: 1.57 fold enrichment (6-mer frequency, TF over GST control)
GABPA
  binding signal: 1.61 fold enrichment (6-mer frequency, TF over GST control)
ERG
  binding signal: 1.62 fold enrichment (6-mer frequency, TF over GST control)
ELF1
  binding signal: 1.57 fold enrichment (6-mer frequency, TF over GST control)
EHF
  binding signal: 1.57 fold enrichment (6-mer frequency, TF over GST control)
SPI1
  binding signal: 1.64 fold enrichment (6-mer frequency, TF over GST control)
SPIB
  binding signal: 1.7 fold enrichment (6-mer frequency, TF over GST control)
ELK3
  binding signal: 1.64 fold enrichment (6-mer frequency, TF over GST control)
FEV
  binding signal: 1.71 fold enrichment (6-mer frequency, TF over GST control)
ETV5
  binding signal: 1.51 fold enrichment (6-mer frequency, TF over GST control)
HSF1
  binding signal: 1.43 fold enrichment (6-mer frequency, TF over GST control)
SPIC
  binding signal: 1.65 fold enrichment (6-mer frequency, TF over GST control)
ELF4
  binding signal: 1.68 fold enrichment (6-mer frequency, TF over GST control)
ELK4
  binding signal: 1.64 fold enrichment (6-mer frequency, TF over GST control)
ETV2
  binding signal: 1.56 fold enrichment (6-mer frequency, TF over GST control)
ELF3
  binding signal: 1.42 fold enrichment (6-mer frequency, TF over GST control)
CRX
  binding signal: 1.27 fold enrichment (6-mer frequency, TF over GST control)
ETV1
  binding signal: 1.5 fold enrichment (6-mer frequency, TF over GST control)
